# According to PubChem BioAssay (NCATS):
# Inconclusive results are not listed. Where a call stands in place of a potency, no number is given. Active and inactive are the calls of the source. Unless noted, the call rests on the fitted dose curve; in most records, active means well fitted inhibition curve with a large enough effect; inconclusive means small, poorly fitted or top-dose-only effect; inactive means flat fitted curve, though single readings scatter.
# Key:
# [1] = target: DNA dC->dU-editing enzyme APOBEC-3G (Homo sapiens) (UniProt Q9HC16); test: qHTS for inhibitors of Vif-A3G interactions: Validation (AID 588379); settings: Vif-A3G protein interaction assay; series mostly up to 46.1 µM
# Outline: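 HeLa cells stably expressing Vif and A3G-eYFP, 700 cells/well, incubated overnight at 37 deg C, then exposed to compound overnight at 37 deg C. Inhibition of Vif-mediated degradation read as increased yellow fluorescence (Ex 488/Em 500-530) by laser-scanning cytometry.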
# [2] = target: Glucocorticoid receptor (Homo sapiens) (UniProt P04150); test: qHTS assay for small molecule agonists of glucocorticoid receptor signaling (AID 588532; active means well fitted curve in the direction sought with a large enough effect in the signal ratio, with a control signal flat; the % refers to the signal ratio); settings: HeLa MMTV-bla, beta-lactamase ratio, agonist, 18 h; stronger effect = higher value; percent of dexamethasone control, DMSO zero
# Outline: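 Cells were plated and rested 3-5 h at 37 C, compounds were added in titration and incubated 18 h, then CCF4 substrate was loaded for 2 h at RT before reading blue/green fluorescence. EC50 came from Hill-equation fitting.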
# [3] = qHTS assay for small molecule antagonists of peroxisome proliferator-activated receptor delta signaling (AID 588535; active means well fitted inhibition curve with a large enough effect in the signal ratio, with a control signal flat, not every such curve was filed as active; the % refers to the signal ratio;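 on max response: cells co-treated with a PPAR-delta agonist as stimulator during compound exposure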); settings: HEK293T PPARd-UAS-bla, beta-lactamase FRET ratio, 18 h; 460 nm channel
# Outline: (§1)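 Cells were seeded at 4000 per well in assay medium containing 2% charcoal/dextran FBS and held 5 hrs at 37 C. Compounds were then added for 18 hrs. CCF4 substrate was applied for 2 hrs at room temperature before fluorescence reading.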
# [4] = target: Peroxisome proliferator-activated receptor delta (Homo sapiens) (UniProt Q03181); test: as above; settings: HEK293T PPARd-UAS-bla, beta-lactamase FRET ratio, 18 h; series mostly up to 76.7 µM
# Outline: as §1
# [5] = target: Estrogen receptor (Homo sapiens) (UniProt P03372); test: qHTS assay for small molecule agonists of estrogen receptor alpha signaling (AID 588514; calls by dose curve; further: nearly all actives have a fitted effect of over 70% in size; further: potency means the concentration at half of the fitted maximal effect); settings: ER-alpha-UAS-bla HEK293, beta-lactamase ratio, 18 h; series mostly up to 76.8 µM
# Outline: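 Reporter-gene assay. […] controls beta-lactamase in HEK 293 GripTite cells; after 18 hrs with compound, CCF4 substrate is added for 2 hrs and fluorescence is read.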
# [6] = target: Glucocorticoid receptor (Homo sapiens) (UniProt P04150); test: qHTS assay for small molecule antagonists of glucocorticoid receptor signaling (AID 588533; active means well fitted inhibition curve with a large enough effect in the signal ratio, with a control signal flat, not every such curve was filed as active; the % refers to the signal ratio;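 further: cells stimulated with 2 nM dexamethasone as agonist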; further: potency means the concentration at half of the fitted maximal effect); settings: HeLa MMTV-bla, GRE beta-lactamase ratio, antagonist mode, 18 h; series mostly up to 76.8 µM
# Outline: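 Antagonist-mode qHTS: compound titrations added to GRE-bla HeLa cells, then dexamethasone 2 nM final; 18 h, 37 C. CCF4 FRET fluorescence normalized to dexamethasone and DMSO; IC50 from Hill fit.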
# [7] = target: Estrogen receptor (Homo sapiens) (UniProt P03372); test: qHTS assay for small molecule antagonists of estrogen receptor alpha signaling (AID 588513; active means well fitted curve in the direction sought with a large enough effect in the signal ratio, with a control signal flat, not every such curve was filed as active; the % refers to the signal ratio); settings: ER-alpha-UAS-bla HEK293, beta-lactamase ratio, antagonist mode; series mostly up to 76.9 µM
# Outline: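 Fluorescence from CCF4 substrate after 2 h at room temperature gave reporter activity; cells had been exposed to compound and 0.5nM 17-beta-estradiol for 18 h at 37 C. Hill-equation fitting yielded IC50 and maximal response.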
# [8] = target: Androgen receptor (Homo sapiens) (UniProt P10275); test: qHTS assay for small molecule agonists of androgen receptor signaling (AID 588515; active means well fitted curve in the direction sought with a large enough effect in the signal ratio, with a control signal flat; the % refers to the signal ratio); settings: AR-UAS-bla HEK293, beta-lactamase ratio, agonist 16 h; stronger effect = higher value
# Outline: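 EC50 and efficacy came from Hill fits of titrations (up to 92 uM) normalized to 30 nM R1881 as 100% and DMSO as 0%. Compound exposure was 16 h at 37 C on AR-UAS-bla HEK293 cells, with a 405/460/530 nm CCF4 fluorescence read.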
# [9] = target: Androgen receptor (Homo sapiens) (UniProt P10275); test: qHTS assay for small molecule antagonists of androgen receptor signaling (AID 588516; active means well fitted curve in the direction sought with a large enough effect in the signal ratio, with a control signal flat, not every such curve was filed as active; the % refers to the signal ratio); settings: AR-UAS-bla HEK293, beta-lactamase ratio, antagonist mode, 16 h; series mostly up to 76.8 µM
# Outline: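 Cells were plated and incubated 5 h, compounds added in titration, then R1881 (10 nM final) as agonist. After 16 h at 37 C, CCF4 substrate was loaded for 2 h at room temperature and fluorescence measured.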
# [10] = target: Bile acid receptor (Homo sapiens) (UniProt Q96RI1); test: qHTS assay for small molecule antagonists of farnesoid X receptor signaling (AID 588526; calls by dose curve); settings: HEK293T FXR-UAS-bla, beta-lactamase ratio, antagonist mode; series mostly up to 76.7 µM
# Outline: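 Antagonist mode: titrated compounds tested against chenodeoxycholic acid stimulation (normalized to 50 uM CDCA and DMSO) in GeneBLAzer HEK293T cells for 16 h. Beta-lactamase read by CCF4 fluorescence; IC50 from Hill fits.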
# Chain of Glucocorticoid receptor (Homo sapiens) (P04150 whole entry, looked up): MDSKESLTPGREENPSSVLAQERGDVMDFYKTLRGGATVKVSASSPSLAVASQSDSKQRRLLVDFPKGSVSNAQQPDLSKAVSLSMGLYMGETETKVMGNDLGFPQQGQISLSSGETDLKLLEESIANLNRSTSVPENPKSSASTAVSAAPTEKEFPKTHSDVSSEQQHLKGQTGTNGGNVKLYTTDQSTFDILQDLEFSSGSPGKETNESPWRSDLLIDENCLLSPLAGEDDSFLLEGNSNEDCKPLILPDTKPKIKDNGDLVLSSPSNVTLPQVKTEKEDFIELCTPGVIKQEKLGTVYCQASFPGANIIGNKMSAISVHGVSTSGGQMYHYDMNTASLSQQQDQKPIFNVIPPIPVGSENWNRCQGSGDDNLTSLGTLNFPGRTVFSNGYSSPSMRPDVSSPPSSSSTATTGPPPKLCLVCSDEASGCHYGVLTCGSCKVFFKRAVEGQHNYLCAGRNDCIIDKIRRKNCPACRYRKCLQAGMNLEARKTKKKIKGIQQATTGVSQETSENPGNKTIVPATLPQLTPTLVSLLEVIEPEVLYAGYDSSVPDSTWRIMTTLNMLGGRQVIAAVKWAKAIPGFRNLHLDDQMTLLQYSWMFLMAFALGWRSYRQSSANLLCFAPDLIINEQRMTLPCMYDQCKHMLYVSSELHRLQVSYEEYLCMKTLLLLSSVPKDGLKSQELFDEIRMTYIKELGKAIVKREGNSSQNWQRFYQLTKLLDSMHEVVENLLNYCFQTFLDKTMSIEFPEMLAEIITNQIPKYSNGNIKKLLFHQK
# Chain of Estrogen receptor (Homo sapiens) (P03372 whole entry, looked up): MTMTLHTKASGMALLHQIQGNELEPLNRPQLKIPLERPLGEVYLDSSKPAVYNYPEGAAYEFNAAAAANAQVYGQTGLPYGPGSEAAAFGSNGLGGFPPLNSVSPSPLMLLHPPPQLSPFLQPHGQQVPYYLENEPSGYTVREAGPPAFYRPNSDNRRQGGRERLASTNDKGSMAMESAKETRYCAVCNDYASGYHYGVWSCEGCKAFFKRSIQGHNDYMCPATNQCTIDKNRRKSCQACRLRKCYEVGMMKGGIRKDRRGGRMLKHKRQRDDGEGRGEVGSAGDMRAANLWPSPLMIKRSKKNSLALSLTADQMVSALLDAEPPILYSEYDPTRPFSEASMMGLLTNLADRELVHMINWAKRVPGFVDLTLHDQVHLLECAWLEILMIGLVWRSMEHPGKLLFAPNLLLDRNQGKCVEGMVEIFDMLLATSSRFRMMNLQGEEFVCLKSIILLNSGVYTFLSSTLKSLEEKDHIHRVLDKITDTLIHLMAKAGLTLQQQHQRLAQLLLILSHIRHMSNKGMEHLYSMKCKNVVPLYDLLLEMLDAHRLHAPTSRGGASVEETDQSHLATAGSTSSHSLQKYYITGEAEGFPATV
# Chain of Androgen receptor (Homo sapiens) (P10275 whole entry, looked up): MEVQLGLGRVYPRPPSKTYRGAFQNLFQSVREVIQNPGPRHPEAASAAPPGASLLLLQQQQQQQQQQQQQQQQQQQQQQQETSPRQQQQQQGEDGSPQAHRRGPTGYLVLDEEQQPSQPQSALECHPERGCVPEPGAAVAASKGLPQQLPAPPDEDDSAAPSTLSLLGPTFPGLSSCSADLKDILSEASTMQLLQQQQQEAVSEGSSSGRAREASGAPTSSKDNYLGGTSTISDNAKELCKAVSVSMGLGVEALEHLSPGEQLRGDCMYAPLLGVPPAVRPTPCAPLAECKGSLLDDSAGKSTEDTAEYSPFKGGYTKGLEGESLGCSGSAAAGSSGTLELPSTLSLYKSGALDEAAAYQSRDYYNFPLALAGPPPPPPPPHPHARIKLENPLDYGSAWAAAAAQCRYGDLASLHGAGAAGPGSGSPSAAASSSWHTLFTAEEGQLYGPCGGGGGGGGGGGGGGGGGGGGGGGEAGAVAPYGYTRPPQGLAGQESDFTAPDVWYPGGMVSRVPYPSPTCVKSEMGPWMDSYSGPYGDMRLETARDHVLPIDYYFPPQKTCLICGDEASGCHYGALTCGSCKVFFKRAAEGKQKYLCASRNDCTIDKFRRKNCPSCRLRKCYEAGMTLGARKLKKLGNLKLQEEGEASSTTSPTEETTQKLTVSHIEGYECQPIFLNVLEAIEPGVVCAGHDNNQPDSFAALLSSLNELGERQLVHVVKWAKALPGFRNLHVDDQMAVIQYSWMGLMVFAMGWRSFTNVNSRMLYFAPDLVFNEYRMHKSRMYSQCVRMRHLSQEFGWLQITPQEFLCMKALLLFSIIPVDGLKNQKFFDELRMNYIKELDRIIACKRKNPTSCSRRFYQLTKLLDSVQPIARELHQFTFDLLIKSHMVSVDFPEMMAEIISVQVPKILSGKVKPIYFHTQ
# Chain of DNA dC->dU-editing enzyme APOBEC-3G (Homo sapiens) (Q9HC16 whole entry, looked up): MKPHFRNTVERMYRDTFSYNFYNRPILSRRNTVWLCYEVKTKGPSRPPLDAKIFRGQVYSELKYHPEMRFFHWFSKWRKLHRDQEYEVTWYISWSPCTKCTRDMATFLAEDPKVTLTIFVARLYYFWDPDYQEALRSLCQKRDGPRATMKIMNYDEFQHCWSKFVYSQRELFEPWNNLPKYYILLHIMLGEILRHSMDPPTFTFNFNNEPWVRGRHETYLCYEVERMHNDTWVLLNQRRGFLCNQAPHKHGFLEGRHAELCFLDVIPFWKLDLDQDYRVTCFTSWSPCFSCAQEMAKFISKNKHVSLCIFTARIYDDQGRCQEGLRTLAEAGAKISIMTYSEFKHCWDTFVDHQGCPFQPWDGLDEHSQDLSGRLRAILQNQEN
# Chain of Bile acid receptor (Homo sapiens) (Q96RI1 whole entry, looked up): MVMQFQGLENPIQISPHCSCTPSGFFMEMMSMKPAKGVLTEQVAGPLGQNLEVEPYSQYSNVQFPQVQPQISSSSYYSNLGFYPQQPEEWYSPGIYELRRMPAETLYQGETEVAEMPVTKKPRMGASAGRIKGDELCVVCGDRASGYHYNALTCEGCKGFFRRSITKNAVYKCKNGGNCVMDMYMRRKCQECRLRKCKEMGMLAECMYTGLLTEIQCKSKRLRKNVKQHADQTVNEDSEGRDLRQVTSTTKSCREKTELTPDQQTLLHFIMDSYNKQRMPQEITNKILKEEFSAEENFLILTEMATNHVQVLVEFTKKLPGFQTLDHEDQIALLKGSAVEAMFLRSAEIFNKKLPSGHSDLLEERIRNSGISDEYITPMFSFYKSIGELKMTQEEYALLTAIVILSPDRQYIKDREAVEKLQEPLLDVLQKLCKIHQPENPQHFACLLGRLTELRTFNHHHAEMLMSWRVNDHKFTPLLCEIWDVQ
# Chain of Peroxisome proliferator-activated receptor delta (Homo sapiens) (Q03181 whole entry, looked up): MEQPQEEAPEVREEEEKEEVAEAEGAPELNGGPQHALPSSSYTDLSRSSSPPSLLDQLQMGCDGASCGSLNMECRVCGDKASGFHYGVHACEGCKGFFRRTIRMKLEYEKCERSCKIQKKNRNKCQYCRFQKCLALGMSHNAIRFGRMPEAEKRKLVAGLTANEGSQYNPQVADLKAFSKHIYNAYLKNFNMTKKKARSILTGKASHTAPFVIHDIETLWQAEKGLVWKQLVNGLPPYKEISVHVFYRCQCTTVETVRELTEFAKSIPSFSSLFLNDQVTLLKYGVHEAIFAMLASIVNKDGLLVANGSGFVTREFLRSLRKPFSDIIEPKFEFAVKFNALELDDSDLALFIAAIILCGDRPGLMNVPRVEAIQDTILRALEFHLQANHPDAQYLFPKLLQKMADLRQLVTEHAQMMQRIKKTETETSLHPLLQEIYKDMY
smiles,measurement,setting,value
NC[C@@H]1O[C@H](c2ccccc2)Cc2c1ccc(O)c2O,Potency,[1],inactive
NCCS(=O)O,Potency,[1],inactive
NC(N)=NC(N)=Nc1ccccc1,Potency,[1],inactive
CC(=O)NNC(=O)N1Cc2ccccc2Oc2ccc(Cl)cc21,Potency,[1],inactive
Cc1cccc(C(=O)NCN2CCN(c3ccccc3C#N)CC2)c1,Potency,[1],inactive
CC1=C(/C=C/C(C)=C/C=C/C(C)=C\C(=O)O)C(C)(C)CCC1,activation,[2],-7.34% (inactive)
same,max response,[3],61.4%
same,outcome,[4],inactive
CCCc1c(-c2ccc(O)cc2)nn(-c2ccc(O)cc2)c1-c1ccc(O)cc1,Potency,[1],inactive
same,Potency,[5],0.0112 µM (active)
same,Potency,[6],28.2 µM (active)
CCSC(=N)N,Potency,[1],inactive
COC(=O)[C@H](NC(=O)c1cc(-c2ccccc2)nc2ccccc12)c1ccccc1,Potency,[1],inactive
NC(=O)c1ccccc1,outcome,[7],inactive
same,Potency,[5],inactive
same,activation,[8],-3.5% (inactive)
same,outcome,[9],inactive
same,outcome,[10],inactive
same,activation,[2],-7.58% (inactive)
same,Potency,[6],inactive
CN[C@H](CC(=O)O)C(=O)O,Potency,[1],inactive
N=C(N)SCCN,Potency,[1],inactive
CC(=O)C(C)=O,outcome,[10],inactive
same,activation,[2],6.3% (inactive)
same,Potency,[6],inactive
same,max response,[3],5.57%
same,outcome,[4],inactive
N#Cc1cc2nc(O)c(O)nc2cc1[N+](=O)[O-],Potency,[1],inactive
CC[C@@H]1Cc2cc(O)ccc2C2=C1c1ccc(O)cc1C[C@H]2CC,activation,[8],-13.9% (inactive)
same,activation,[2],-4.83% (inactive)
CC(C)NC[C@H](O)COc1cccc2ccccc12,Potency,[1],inactive
CC1CCN(CC[C@H]2CCCN2S(=O)(=O)c2cccc(O)c2)CC1,Potency,[1],inactive
CCCCCCCCCCCCCCSCC(=O)O,Potency,[5],inactive
same,activation,[8],-2.58% (inactive)
same,outcome,[9],inactive
same,Potency,[6],inactive
O=C(OCCN1CCOCC1)C1(c2ccccc2)CCCCC1,Potency,[1],inactive
O=C1OC(=O)C2C3CCC(O3)C12 (stereo not given),Potency,[1],inactive
Cc1nc(N=Nc2ccc(S(=O)(=O)O)cc2S(=O)(=O)O)c(COP(=O)(O)O)c(C=O)c1O,Potency,[1],inactive
CC[N+](CC)(CC)CC(=O)Nc1c(C)cccc1C,Potency,[1],inactive
C/C(=C\c1ccc(C(=O)O)cc1)c1ccc2c(c1)C(C)(C)CCC2(C)C,Potency,[1],inactive
same,Potency,[5],inactive
same,outcome,[10],inactive
same,activation,[2],-4.65% (inactive)
COc1ccccc1N1CCN(CCCCN2C(=O)c3ccccc3C2=O)CC1,Potency,[1],inactive
CCCc1c(OCCCOc2ccc(OCC(=O)O)cc2)ccc(C(C)=O)c1O,activation,[8],-2.09% (inactive)
same,outcome,[9],inactive
same,outcome,[10],inactive
same,activation,[2],-12.7% (inactive)
same,Potency,[6],inactive
COCc1nc2c([nH]1)c(=O)n(C)c(=O)n2CC(C)C,Potency,[1],inactive
N[C@@H](CS(=O)O)C(=O)O,Potency,[1],inactive
NC/C=C\C(=O)O,Potency,[1],inactive
CN1CCc2cc(Cl)c(O)cc2[C@@H](c2ccccc2)C1,Potency,[1],inactive
N[C@H](C(=O)O)[C@H](O)C(=O)O,Potency,[1],inactive
c1ccc2nc(C3=NCCN3)ccc2c1,Potency,[1],inactive
NCCNS(=O)(=O)c1cccc2c(Cl)cccc12,Potency,[1],inactive
CCCCCCN(CCCCCC)C(=O)Cc1c(-c2ccc(F)cc2)[nH]c2ccccc12,Potency,[1],inactive
CC[C@H](NC(=O)c1c(C)c(-c2ccccc2)nc2ccccc12)c1ccccc1,Potency,[1],inactive
O=C(O)/C=C/c1ccc(O)c(O)c1,Potency,[1],inactive
